The campaign covered roughly 5,500 compounds. About 2,000 (36%) were called active. Not shown: some 18% with an inconclusive outcome. Cut-off read from the data, not from the text of the source: active = normalized growth mostly below about 0.91 (no sharp cut-off); inconclusive = no clear call, values can overlap the other calls; inactive = mostly above about 0.92. Some of the results follow.
Assay: chemical genetic growth profiling, strain panel (AID 1159580);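 note: tested at 20 µM; growth read once vehicle control cultures reached saturation at 30 °C; 1 = growth at the plate median or of vehicle wells; lower values mean less growth of the strain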
Settings: S. cerevisiae deletion strains, growth OD

Measured: normalized growth

O=C(O)CCC(=O)C(=O)O
inactive: locus YAL013W, strain DEP1, hits give low values 1.01 | locus YBR021W, strain FUR4, hits give low values 1.01 | locus YBR229C, strain ROT2, hits give low values 1.01 | locus YCL029C, strain bik1, hits give low values 1.03 | locus YDL035C, strain GPR1, hits give low values 1.03 | locus YDL074C, strain BRE1, hits give low values 1.05 | locus YDL101C, strain DUN1, hits give low values 1.02 | locus YDL185W, strain tfp1, hits give low values 1.03 | locus YDL192W, strain arf1, hits give low values 1.05 | locus YDR101C, strain arx1, hits give low values 1.05 | locus YDR162C, strain NBP2, hits give low values 1.02 | locus YDR318W, strain mcm21, hits give low values 1.01 | locus YDR388W, hits give low values 1.02 | locus YDR502C, strain sam2, hits give low values 1.03 | locus YEL061C, strain CIN8, hits give low values 1.01 | locus YER110C, hits give low values 1.03 | locus YER155C, strain BEM2, hits give low values 1 | locus YER167W, strain BCK2, hits give low values 1.01 | locus YGL078C, strain dbp3, hits give low values 1.02 | locus YGL086W, strain mad1, hits give low values 1 | locus YGL248W, strain PDE1, hits give low values 1.01 | locus YGR135W, strain pre9, hits give low values 0.987 | locus YGR229C, strain SMI1, hits give low values 1.03 | locus YGR252W, strain gcn5, hits give low values 0.942 | locus YHR030C, strain SLT2, hits give low values 1.01 | locus YHR079C, strain IRE1 (second series), hits give low values 1.03 | locus YHR094C, strain hxt1, hits give low values 1.01 | locus YHR129C, strain ARP1, hits give low values 1.02 | locus YHR200W, strain rpn10, hits give low values 1 | locus YIL066C, strain RNR3, hits give low values 1.01 | locus YIL073C, strain SPO22, hits give low values 1.07 | locus YIL125W, strain kgd1, hits give low values 1.02 | locus YIR030C, strain dcg1, hits give low values 1.03 | locus YJL095W, strain BCK1, hits give low values 1.02 | locus YJL134W, strain LCB3, hits give low values 1 | locus YJL168C, strain set2, hits give low values 1.01 | locus YJL187C, strain SWE1 (second series), hits give low values 1.02 | locus YJR043C, strain POL32, hits give low values 1.01 | locus YJR075W, strain HOC1, hits give low values 1 | locus YKL009W, strain mrt4, hits give low values 1.05 | locus YKL068W, hits give low values 1.01 | locus YKL085W, strain MDH1 (second series), hits give low values 1.01 | locus YKL085W, strain MDH1, hits give low values 1.01 | locus YKL190W, strain CNB1, hits give low values 1.01 | locus YKR001C, strain vps1, hits give low values 1.05 | locus YLR039C, strain RIC1, hits give low values 1.05 | locus YLR058C, strain SHM2, hits give low values 1.01 | locus YLR102C, strain apc9, hits give low values 1.01 | locus YLR262C, strain YPT6, hits give low values 1.05 | locus YLR268W, strain sec22, hits give low values 1.03 | locus YLR330W, strain CHS5, hits give low values 1.01 | locus YLR342W, strain FKS1 (second series), hits give low values 1.01 | locus YLR371W, strain rom2, hits give low values 1.01 | locus YLR418C, strain cdc73, hits give low values 1.02 | locus YML016C, strain PPZ1, hits give low values 1.01 | locus YML032C, strain rad52, hits give low values 0.995 | locus YML124C, strain tub3, hits give low values 1.02 | locus YMR078C, strain ctf18, hits give low values 1.03 | locus YMR223W, strain ubp8, hits give low values 1 | locus YMR307W, strain GAS1, hits give low values 1.05 | locus YNL067W, strain RPL9B, hits give low values 1.01 | locus YNL128W, strain TEP1, hits give low values 1.04 | locus YNL233W, strain BNI4, hits give low values 1.01 | locus YNL250W, strain rad50, hits give low values 1.03 | locus YNL271C, strain bni1, hits give low values 1.04 | locus YNL298W, strain CLA4, hits give low values 1.01 | locus YNL307C, strain MCK1, hits give low values 1.04 | locus YNR052C, strain pop2, hits give low values 1.02 | locus YOL012C, strain htz1 0.918 | locus YOL147C, strain pex11, hits give low values 1.02 | locus YOR061W, strain CKA2, hits give low values 1.01 | locus YOR069W, strain VPS5, hits give low values 1 | locus YOR136W, strain idh2, hits give low values 1.02 | locus YOR144C, strain elg1, hits give low values 1.02 | locus YOR184W, strain ser1, hits give low values 1.02 | locus YOR316C, strain cot1, hits give low values 1.02 | locus YPR119W, strain clb2, hits give low values 1.02 | locus YPR141C, strain kar3, hits give low values 1.02 | locus YPR163C, strain tif3, hits give low values 1.03 | locus YPR167C, strain met16, hits give low values 1.05 | strain wtn01, hits give low values 1.02

Reference: PubChem BioAssay AID1159580 (chemical genetic matrix, 2015)
